# High-throughput results from PubChem.
# Furin inhibitor: inhibitors of human furin; P09958; purified furin, fluorogenic substrate cleavage; inhibition, % at 20 µM or 30 µM; hit rate 0.061% among 220,000; AID 463115; in the data active means inhibition above about 25%
# Target sequence (P09958 108-714 limits assumed): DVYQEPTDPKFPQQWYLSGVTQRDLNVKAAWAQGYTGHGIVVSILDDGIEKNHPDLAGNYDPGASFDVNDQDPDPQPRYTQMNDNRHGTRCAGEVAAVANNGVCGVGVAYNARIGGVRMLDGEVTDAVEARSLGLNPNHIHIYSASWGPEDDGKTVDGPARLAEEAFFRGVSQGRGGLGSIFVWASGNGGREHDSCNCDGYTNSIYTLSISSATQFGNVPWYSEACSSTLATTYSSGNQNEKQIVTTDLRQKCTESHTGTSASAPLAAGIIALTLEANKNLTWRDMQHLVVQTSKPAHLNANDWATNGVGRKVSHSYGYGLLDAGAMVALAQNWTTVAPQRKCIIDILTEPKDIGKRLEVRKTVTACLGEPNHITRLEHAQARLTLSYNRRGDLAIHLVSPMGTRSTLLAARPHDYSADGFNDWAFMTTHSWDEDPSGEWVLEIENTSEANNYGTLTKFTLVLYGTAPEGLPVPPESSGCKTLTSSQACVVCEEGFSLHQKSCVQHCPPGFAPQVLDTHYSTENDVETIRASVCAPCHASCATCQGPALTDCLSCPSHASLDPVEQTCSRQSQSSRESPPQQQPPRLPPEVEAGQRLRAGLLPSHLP
# PGE2 EP2 inh: EP2 receptor (human) inhibition; P43116; C6 glioma cells expressing human EP2, cAMP TR-FRET; cells stimulated with saturating PGE2; inhibition, % at 25 µM; hit rate 0.52% among 260,000;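 active means percent inhibition above 40 after rounding to a whole number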;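 further: rat C6 glioma host cells with rolipram phosphodiesterase inhibitor present; the protocol text gives 20 µM as final concentration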
# Pf gametocyte: kills late stage P. falciparum gametocytes | P. falciparum stage V gametocytes, ATP luminescence, 24 h | AID 743093 | inhibition, % at 10.9 µM | hit rate 0.065% among 150,000;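 active means inhibition above the mean plus 3 SD of compounds within the control limits, set per campaign, cut at about 38% in these data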;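 further: 0% = DMSO wells and 100% = medium only without gametocytes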
# HSV replic up: HSV replication enhancement. hit rate 0.005% among 220,000. HSV replication augmentation in cells, fold increase. maximum fold increase; in the data active means maximum fold increase above about 1.5; tested in PC3 cells
# EP2 modulator: EP2 receptor (human) modulation; P43116; EP2-expressing cells, cAMP HTRF FRET, PGE2 co-stimulation; induction, % at 25 µM; hit rate 0.83% among 260,000;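 active means compounds whose cAMP rise, as percent of the full-agonist control response, exceeds 60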;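 further: rat C6 glioma line stably carrying human EP2 under a CMV promoter; the protocol text gives 20 µM as final concentration; 100% = response of wells given 1 µM PGE2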
# EP2 cAMP induct: human EP2 receptor cAMP induction, negative in counter-screens; C6 glioma EP2 cells, cAMP HTRF induction; plus low (about EC15) PGE2 agonist; AID 1080; shares compounds with EP2 modulator; hit rate 47% among 1,300; calls only at 20 µM (by protocol);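 active means cAMP induction above 50% in the main assay while under 30% in all four parallel counter assays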;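 further: rat C6 glioma cells stably expressing human EP2 receptor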
# The depositor's hits bear a star; i = inactive; x = no result shown; + = active, no number; ! = repeats disagree. Shown are actives, neighbours in structure and some others; about 1.4% of the full set was active somewhere.
SMILES,Furin inhibitor,PGE2 EP2 inh,Pf gametocyte,HSV replic up,EP2 modulator,EP2 cAMP induct
C/C=C/Cn1c(SCc2ccc(C)cc2)nc2c1c(=O)[nH]c(=O)n2C,-22,16,-11,i,86*!,+
Cc1noc(C)c1COC(=O)C(c1ccccc1)c1ccccc1,-21,5,x,i,75*,i
COc1cc(C#Cc2c(-c3cncn3C)n(C)c3ccc(-c4cc(OC)c(OC)c(OC)c4)cc23)cc(OC)c1,x,x,-10,x,x,x
CC1CCc2c(sc(N)c2C(=O)OC(C)C)C1 (centres undefined),-13,12,x,i,68*,i
C=CCc1cc(Cl)ccc1OCCOCCNC(C)CC (centres undefined),-36,5,-6,i,-42,x
CC(=O)[C@@]1(O)CCC2C3CCC4=CC(=O)CC[C@]4(C)C3CC[C@@]21C (some centres undefined),x,11,x,x,11,x
CC(=O)c1cccc(NC(=S)NC(=O)c2ccccc2)c1,-15,18,4,i,-26,x
Cc1cccnc1N(C(=O)Nc1cccc(Cl)c1)C1=NCC(C)(C)S1,-9,3,6,i,70*,+
CCn1c(C)c(CS(=O)(=O)c2ccccc2)[nH]c1=O,-23,5,1,i,-37,x
O=C1ON=C(c2ccccc2)/C1=C\c1ccco1,-4,12,8,i,-58,x
CC(=O)Nc1ccc(Oc2cnc3ccccc3n2)cc1,-11,6,9,i,0,x
CCCOc1ccc(/C=N/Nc2ccc(C(=O)O)cc2)c(OCCC)c1,-28,15,-17,i,88*,+
Cn1c(=O)n(CC(N)=O)c(=O)c2c1nc(Br)n2Cc1ccccc1,x,x,-4,x,x,x
CCOC(=O)Nc1sc2c(c1C(=O)OCC)CCC2,-13,4,-34,i,74*,i
CCN(CC(=O)NC(C)(C)C)Cc1nc2c(Br)cc(Br)cc2c(=O)[nH]1,-17,13,-14,i,33,x
O=C(O)c1cccc(Nc2nc(-c3ccc(O)c(O)c3)cs2)c1,x,11,x,x,-28,x
Cc1nc2cc(-c3ccc(Br)cc3)[nH]n2c(=O)c1Cl,x,x,-31,x,x,x
Cn1c(=O)[nH]c(=O)c2c1nc(N1CCCCCC1)n2Cc1cccc2ccccc12,-16,-4,x,i,66*,i
Cc1nnc(C)n1/N=C/c1ccccc1,-16,5,12,x,27,x
CNC(=O)Nc1ccc2snnc2c1,-15,13,x,i,12,x
CC(/C=C1\SC(=S)N(c2ccc(C(=O)O)cc2)C1=O)=C\c1ccccc1,11,5,13,i,14,x
C=CCOC(=O)/C(=C\C=C\c1ccccc1)NC(=O)c1ccccc1,-1,3,9,i,1,x
Oc1ccc2ccccc2c1Cc1c(O)ccc2ccccc12,x,12,x,x,70*,i
CCOC(=O)CSc1ncnc2c1sc1nc(N3CCOCC3)c3c(c12)CCCC3,-19,10,x,i,75*,+
O=C(CSc1nc(O)cc(=O)[nH]1)C1CC1,-28,7,x,i,21,x
SMILES,Furin inhibitor,PGE2 EP2 inh,Pf gametocyte,HSV replic up,EP2 modulator,EP2 cAMP induct
O=C(COC(=O)/C=C/c1cccc(F)c1)Nc1ccccc1-c1ccccc1,-13,4,3,i,-5,x
COc1cc(OC)c(-c2nc(-c3ccccc3)no2)cc1OC,x,8,x,x,20,x
O=C1C2C(c3ccccc3)C=CC(c3ccccc3)C2C(=O)N1c1ccncc1 (centres undefined),-7,1,6,i,65*,i
CCOP(=O)(OCC)c1nc(-c2cccc3ccccc23)oc1NCCc1ccc(OC)cc1,-100,5,14,i,56,i
O=C(CSc1nnc(-c2ccco2)n1-c1ccccc1)NCc1ccc2c(c1)OCO2,-15,5,6,i,5,x
CC1(C)OC(c2ccccc2)=C/C(=C/C=Nc2ccccc2)O1,-11,14,x,i,66*,i
[N-]=[N+]=Nc1ccc(C(=O)CSC[C@H](NC(=O)CC[C@H](N)C(=O)O)C(=O)NCC(=O)O)cc1,x,10,x,x,82*,+
CCc1ccc2[nH]c(=O)c(CN(Cc3nnnn3C3CCCC3)C3CCCCC3)cc2c1,-7,12,x,i,74*!,+
COc1ccc(C2CC(C(F)(F)F)n3nc(C(N)=O)c(Cl)c3N2)cc1OC (centres undefined),-28,4,x,i,75*,i
CCC(C)Nc1nc(-c2cccnc2)nc2ccccc12 (centres undefined),x,7,x,x,20,x
Cc1ccc(-c2nc3ccccc3c(=O)n2NC(=S)N(C)C)cc1,0,5,18,i,8,x
Cc1nn(C)c(C)c1/C=C(\C#N)C(N)=O,-8,8,4,i,3,x
CCOC(=O)Cc1csc(NC(=O)c2cc(=O)c3ccccc3o2)n1,-11,9,x,i,84*,+
CC(C)c1ccc(NC(=O)C2CC2c2ccccc2)cc1 (centres undefined),x,x,3,x,x,x
COc1ccc(C=O)cc1COc1ccc([N+](=O)[O-])c(C)c1,-12,4,-1,i,-11,x
COc1ccc(C)cc1NC(=O)NC1CCN(Cc2ccccc2)CC1,-8,7,-3,i,-17,x
NS(=O)(=O)c1ccc(CCNC(=O)c2ccc(-c3ccccc3)cc2)cc1,x,x,13,x,x,x
CC(C)CCn1c(=O)c2ccccc2c2ccccc2c1=O,-22,8,16,i,83*,+
CN(CC(=O)Nc1ccccc1-c1ccccc1)Cc1ccccc1Cl,-20,4,-17,i,71*,+
COc1cc(S(=O)(=O)N(Cc2cccnc2)Cc2ccco2)ccc1-n1cnnn1,-17,10,-6,i,79*!,i
O=C(NCc1ccc(F)cc1)c1ccccc1OCc1ccccc1,8,3,6,i,81*,+
CCOC(=O)c1c(NC(=O)c2ccc(-n3cnnn3)cc2)sc2c1CCCC2,-22,7,x,i,58,+
C=CCn1c(CCc2cc(C(C)(C)C)c(O)c(C(C)(C)C)c2)n[nH]c1=S,-21,7,-9,i,58,i
CC(C)(C)c1ccc(OCCNCc2ccccc2)cc1,x,x,-35,x,x,x
CCOC(=O)c1cnc2ccc(OCC)cc2c1N(C)Cc1ccccc1,-4,5,10,i,90*,+
O=C1CCC(c2ccccc2)=NN1Cc1c(F)cccc1Cl,-16,2,-36,i,66*,+
CC(=O)N1CCN(c2nc(CC(C)C)c3c(c2C#N)CCC3)CC1,-34,x,-19,x,24,x
O=[N+]([O-])c1ccc(N2CCN(Cc3ccc([N+](=O)[O-])o3)CC2)cc1,x,x,-5,x,x,x
Cc1cc2c(cc3c(=O)n(CC(=O)C(C)(C)C)nc(C)n32)s1,x,x,x,x,-11,x
